The text below walks through data of PubChem BioAssay AID1347414 (National Center for Advancing Translational Sciences (NCATS), 2020).

SMILES strings stand for the structures. Results filed as inconclusive are left out. The source made the active and inactive calls. Calls follow the shape of the dose curve; as a rule, active = well fitted inhibition curve with a large enough effect; inconclusive = small, poorly fitted or top-dose-only effect; inactive = no such curve, though single readings can be large or run the other way.

The assay in a line: qHTS to identify inhibitors of the type 1 interferon - major histocompatibility complex class I in skeletal muscle: Secondary screen by immunofluorescence. Also: nearly all actives have a fitted effect of over 70% in size. As to conditions: C25cl48 myoblasts, IFN-b induced HLA-ABC immunofluorescence, 24 h; series mostly up to 49.8 µM. In a few lines: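 HLA-ABC immunofluorescence, with nuclear and cell-body stains, was quantified by laser scanning cytometry. Read-out followed 24 h of IFN-beta (4.0 ng/ml) stimulation of C25cl48 human myoblasts with compounds titrated 1:3 over 11 points from 50 uM, with ruxolitinib as inhibitor control.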
Potency is read from the fitted curve at half-maximal effect.

`COc1cccc2c1C(=O)c1c(O)c3c(c(O)c1C2=O)C[C@@](O)(C(=O)CO)C[C@@H]3O[C@H]1C[C@H](N)[C@H](O)[C@H](C)O1`: the Potency is 230 nM (active). For the compound `CS(=O)(=O)N1CCC(NC(=O)c2[nH]ncc2NC(=O)c2c(Cl)cccc2Cl)CC1`, the Potency was 1450 nM (active). Regarding `Cc1ccc([N+](=O)[O-])cc1S(=O)(=O)N(C)/N=C/c1cnc2ccc(Br)cn12`, the Potency was 162 nM (active). As for `CNC(=O)c1ccc(Nc2ncc(C(F)(F)F)c(NCc3nccnc3N(C)S(C)(=O)=O)n2)cc1`, the Potency is 6470 nM (active).

With `CO[C@H]1C(=O)[C@]2(C)[C@@H](OC)C[C@H]3OC[C@@]3(OC(C)=O)[C@H]2[C@H](OC(=O)c2ccccc2)[C@]2(O)C[C@H](OC(=O)[C@H](O)[C@@H](NC(=O)OC(C)(C)C)c3ccccc3)C(C)=C1C2(C)C`, the Potency result is “inactive”. In the case of `CCc1cc(C(N)=O)ccc1-n1nc(C(C)C)c2c(-n3cnc(-c4cnn(C)c4)c3)ccnc21`, the Potency was 258 nM (active). On to `C/C=C1\NC(=O)[C@H]2CSSCCC=C[C@H](CC(=O)N[C@H](C(C)C)C(=O)N2)OC(=O)[C@H](C(C)C)NC1=O`, for which the Potency was 5.8 nM (active). For `C[C@@]12O[C@@H](C[C@]1(O)CO)n1c3ccccc3c3c4c(c5c6ccccc6n2c5c31)CNC4=O`, the Potency was 647 nM (active). Regarding `CCCOc1ccc2nc(NC(=O)OC)[nH]c2c1`, the Potency entry was “inactive”. Turning to `CC[C@]1(O)C[C@H]2CN(CCc3c([nH]c4ccccc34)[C@@](C(=O)OC)(c3cc4c(cc3OC)N(C=O)[C@H]3[C@@](O)(C(=O)OC)[C@H](OC(C)=O)[C@]5(CC)C=CCN6CC[C@]43[C@@H]65)C2)C1`, the Potency entry was “inactive”. With `CN1C/C=C/CCOc2cccc(c2)-c2ccnc(n2)Nc2cccc(c2)C1`, the Potency was 115 nM (active).

Turning to `COc1cccc2c1C(=O)c1c(O)c3c(c(O)c1C2=O)C[C@@](O)(C(C)=O)C[C@@H]3O[C@H]1C[C@H](N)[C@H](O)[C@H](C)O1`, the Potency is 458 nM (active). Turning to `CC(C)C[C@H](NC(=O)CNC(=O)c1cc(Cl)ccc1Cl)B1OC(=O)CC(CC(=O)O)(C(=O)O)O1` (some centres undefined), the Potency was 814 nM (active).

On to `Cc1ncsc1-c1ccc([C@H](C)NC(=O)[C@@H]2C[C@@H](O)CN2C(=O)[C@@H](NC(=O)COCCCOCCNC(=O)C[C@@H]2N=C(c3ccc(Cl)cc3)c3c(sc(C)c3C)-n3c(C)nnc32)C(C)(C)C)cc1`, for which the Potency was 145 nM (active). For `Nc1ccccc1NC(=O)c1ccc(CNc2nccc(-c3cccnc3)n2)cc1`, the Potency was 3240 nM (active). Consider `COc1cccc2c1C(=O)c1c(O)c3c(c(O)c1C2=O)C[C@@](O)(C(=O)CO)C[C@@H]3O[C@H]1C[C@H](N)[C@@H](O)[C@H](C)O1`, for which the Potency was 914 nM (active). In the case of `c1cc(Nc2cc(C3CC3)[nH]n2)nc(Nc2ccc3nc[nH]c3c2)n1`, the Potency is 647 nM (active). As to `C[C@H]1C[C@@H]2[C@H]([C@@H](O)C[C@@]3(C)[C@H]2CC[C@]3(O)C(=O)CO)[C@@]2(C)C=CC(=O)C=C12`, the Potency entry is “inactive”. `Cn1cc(CNCC2CCN(c3ncc(C(=O)NO)cn3)CC2)c2ccccc21`: the Potency was 9.1 nM (active).

Regarding `CN(Cc1ccc(/C=C/C(=O)NO)cc1)CC12CC3CC(CC(C3)C1)C2`, the Potency is 72.6 nM (active). Under `COc1cccc2c1C(=O)c1c(O)c3c(c(O)c1C2=O)C[C@@](O)(/C(CO)=N/NC(=O)CCCCCN1C(=O)C=CC1=O)C[C@@H]3O[C@H]1C[C@H](N)[C@H](O)[C@H](C)O1` stands 1020 nM (active); under `CN1CCC(c2c(O)cc(O)c3c(=O)cc(-c4ccccc4Cl)oc23)C1CO` (centres undefined), 408 nM (active).

In the case of `CC(C)(C)c1nc2c3cc[nH]c(=O)c3c3cc(F)ccc3c2[nH]1`, the Potency is 514 nM (active). With `COc1cc(F)ccc1-c1ncnc(Nc2cccc(CS(C)(=N)=O)c2)n1` (centres undefined), the Potency was 814 nM (active). As for `CCS(=O)(=O)N1CCN(c2ccc(Nc3ncc(C(N)=O)c(NC4CC4)n3)cc2)CC1`, the Potency was 1290 nM (active).

In the case of `CC(C)(C)CC(=O)OCC(=O)[C@@]1(O)CC[C@H]2[C@@H]3CCC4=CC(=O)C=C[C@]4(C)[C@H]3[C@@H](O)C[C@@]21C`, the Potency entry is “inactive”. On to `COc1cccc2nc(-c3cccs3)nc(NN3C(=O)C=C(C)C3=O)c12`, for which the Potency was 1820 nM (active). Under `CCCC(=O)O[C@]1(C(=O)CO)CC[C@H]2[C@@H]3CCC4=CC(=O)CC[C@]4(C)[C@H]3[C@@H](O)C[C@@]21C` stands “inactive”; under `CC(C)c1c2cc(-c3ccnc(NC4CCC(NC5CCOCC5)CC4)n3)ccc2nn1C` (centres undefined), 145 nM (active).
